Consider eight molecules from PubChem BioAssay (NCATS).

Inconclusive results are not listed. Activity calls are given as the source filed them. The call rests on the fitted dose curve; in most records, active means well fitted curve in the direction sought with a large enough effect; inconclusive means small, poorly fitted or top-dose-only effect, or another doubt; inactive means no such curve, though single readings can be large; an effect the other way counts as inactive or inconclusive.

Assay [1] in a line: Quantitative High-Throughput drug screen in 47 multiple myeloma cell lines against the NCATS MIPE library collection: Karpas620_DSMZ cell viability assay (AID 1918959). Further: nearly all actives have a fitted effect of over 30% in size. An outline of the steps: (§1)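 Myeloma cell lines, 500 cells per well, exposed to MIPE 4.0 library compounds for 48 h at 37C, 5% CO2. Viability from ATP by CellTiter-Glo luminescence; normalised to DMSO (100%) and media-only (0%) wells.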

The nature of assay [2]: Quantitative High-Throughput drug screen in 47 multiple myeloma cell lines against the NCATS MIPE library collection: KMM1_JCRB cell viability assay (AID 1918960). Further: nearly all actives have a fitted effect of over 30% in size. An outline of the steps: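 Here, 48 h treatment with MIPE 4.0 agents at 37 °C preceded an ATP luminescence read. Plating density was 500 cells per well.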
Assay [3] can be described thus: Quantitative High-Throughput drug screen in 47 multiple myeloma cell lines against the NCATS MIPE library collection: KHM11_PLB cell viability assay (AID 1918962). Further: nearly all actives have a fitted effect of over 35% in size. An outline of the steps:
as §1

Assay [4] is described as follows: Quantitative High-Throughput drug screen in 47 multiple myeloma cell lines against the NCATS MIPE library collection: JIM3_ECACC cell viability assay (AID 1918963; further: nearly all actives have a fitted effect of over 35% in size). An outline of the steps: as §1
Assay [5] can be described thus: Quantitative High-Throughput drug screen in 47 multiple myeloma cell lines against the NCATS MIPE library collection: JIM1_ECACC cell viability assay (AID 1918964). In outline: (§2)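 Luminescent ATP measurement with CellTiter-Glo gives viability, scaled between DMSO-only wells (100%) and media-only wells (0%). Cells, 500 per well, faced library compounds for 48 hours at 37C.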

Assay [6] in a line: Quantitative High-Throughput drug screen in 47 multiple myeloma cell lines against the NCATS MIPE library collection: H1112_PLB cell viability assay (AID 1918967; further: nearly all actives have a fitted effect of over 30% in size). An outline of the steps: as §2
Assay [7] in a line: Quantitative High-Throughput drug screen in 47 multiple myeloma cell lines against the NCATS MIPE library collection: KMS27_JCRB cell viability assay (AID 1918970). Further: nearly all actives have a fitted effect of over 30% in size. The settings on record: KMS27 myeloma cells, CellTiter-Glo ATP viability, 48 h; viability (% of DMSO): at 45.8 µM (top of the series). In outline:
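KMS27_JCRB myeloma cells, 500 per well, exposed 48 h at 37 C, 5% CO2 to MIPE 4.0 compounds. Viability from ATP by CellTiter-Glo luminescence, normalized to DMSO (100%) and medium-only (0%) wells.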
In general terms: ATP-based viability assays read luminescence as a measure of living cells.

The nature of assay [8]: Quantitative High-Throughput drug screen in 47 multiple myeloma cell lines against the NCATS MIPE library collection: KMS12PE_JCRB cell viability assay (AID 1918972). Further: nearly all actives have a fitted effect of over 30% in size. An outline of the steps:
as §1

Assay [9] is described as follows: Quantitative High-Throughput drug screen in 47 multiple myeloma cell lines against the NCATS MIPE library collection: KMS20_JCRB cell viability assay (AID 1918973). Further: nearly all actives have a fitted effect of over 45% in size. In outline: as §2
Assay [10] in a line: Quantitative High-Throughput drug screen in 47 multiple myeloma cell lines against the NCATS MIPE library collection: KMS26_JCRB cell viability assay (AID 1918975). Further: nearly all actives have a fitted effect of over 45% in size. An outline of the steps:
(§3)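 Myeloma cells (500 per well) were exposed to MIPE 4.0 compounds by pin transfer and incubated 48 hours at 37C, 5% CO2. Viability was read as ATP by CellTiter-Glo luminescence, normalised to DMSO (100%) and media-only (0%) wells.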

Assay [11] in a line: Quantitative High-Throughput drug screen in 47 multiple myeloma cell lines against the NCATS MIPE library collection: NCIH929_DSMZ cell viability assay (AID 1918978). Further: nearly all actives have a fitted effect of over 35% in size. In outline:
(§4)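 500 cells/well per myeloma line exposed to pinned MIPE 4.0 compounds for 48 h at 37 °C, 5% CO2. Viability read as ATP by CellTiter-Glo luminescence, normalised to DMSO-only (100%) and media-only (0%) wells.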

Assay [12] is described as follows: Quantitative High-Throughput drug screen in 47 multiple myeloma cell lines against the NCATS MIPE library collection: OCIMY1_PLB cell viability assay (AID 1918979). Further: nearly all actives have a fitted effect of over 35% in size. An outline of the steps: as §4
Assay [13] in a line: Quantitative High-Throughput drug screen in 47 multiple myeloma cell lines against the NCATS MIPE library collection: INA6_PLB cell viability assay (AID 1918965; further: nearly all actives have a fitted effect of over 55% in size). In outline:
as §1

A short description of assay [14]: Quantitative High-Throughput drug screen in 47 multiple myeloma cell lines against the NCATS MIPE library collection: JJN3_DSMZ cell viability assay (AID 1918966; further: nearly all actives have a fitted effect of over 50% in size). In outline: as §2
Assay [15] can be described thus: Quantitative High-Throughput drug screen in 47 multiple myeloma cell lines against the NCATS MIPE library collection: Karpas25_ECACC cell viability assay (AID 1918968; further: nearly all actives have a fitted effect of over 35% in size). An outline of the steps: as §2
The nature of assay [16]: Quantitative High-Throughput drug screen in 47 multiple myeloma cell lines against the NCATS MIPE library collection: KMS12BM_JCRB cell viability assay (AID 1918971). Further: nearly all actives have a fitted effect of over 35% in size. An outline of the steps:
as §3

The nature of assay [17]: Quantitative High-Throughput drug screen in 47 multiple myeloma cell lines against the NCATS MIPE library collection: MOLP8_DSMZ cell viability assay (AID 1918977). Further: nearly all actives have a fitted effect of over 45% in size. In outline: as §4
Potency means the concentration at half of the fitted maximal effect.

For `O=C1c2cccc(O)c2C(=O)c2c(O)cc(CO)cc21`, the Potency result in assay [1], in [2], in [3], in assay [4], in assay [5] and in assay [6] was “inactive” each time. Also, the Potency result in assay [7], in [8], in [9], in [10], in assay [11] and in assay [12] was “inactive” in each case.

With `O=C(C=CC#Cc1cccc(NS(=O)(=O)c2ccccc2)c1)NO`, the Potency is 1.87 µM (active) in assay [1]; 0.526 µM (active) in assay [2]; 2.35 µM (active) in assay [3]; 5.26 µM (active) in assay [4]; 1.32 µM (active) in assay [5]; 0.743 µM (active) in assay [13]. Further, the Potency is 2.35 µM (active) in assay [14]; 2.96 µM (active) in assay [6]; 0.833 µM (active) in assay [15]; 1.48 µM (active) in [16]; 1.18 µM (active) in assay [8]; 2.35 µM (active) in assay [9]. For the same molecule, the Potency in [10] is 3.32 µM (active); in [17], 0.935 µM (active); in assay [11] it was 1.18 µM (active); in [12], 2.96 µM (active).

For the molecule `C[C@@H]1CC[C@@]2(OC1)OC1CC3C4CC=C5CC(O)CCC5(C)C4CCC3(C)C1[C@@H]2C` (stereo not given in full), the Potency result in assay [1], in assay [2], in assay [3], in [4], in assay [5] and in [14] was “inactive” each time. Further, the Potency entry in assay [6], in assay [15], in assay [7], in assay [8], in assay [17] and in assay [11] was “inactive” throughout.

For `Cc1cc(Nc2ncc3c(n2)N(C)C(=O)N(c2cc(NC(=O)c4cccc(C(F)(F)F)c4)ccc2C)C3)n(C)n1`, the Potency in assay [1] was 1.48 µM (active); in assay [2], 1.18 µM (active); in assay [3], 0.372 µM (active); in assay [4], 2.64 µM (active); in [5], 0.118 µM (active); in assay [13], 0.469 µM (active). For the same molecule, the Potency in assay [6] was 2.64 µM (active); in [7] it was 1.87 µM (active); in [16], 0.526 µM (active); in assay [8], 1.05 µM (active); in assay [17] it was 0.296 µM (active); in assay [11], 1.05 µM (active).

With `C=CC1=C(C(=O)O)N2C(=O)[C@@H](NC(=O)C(=NO)c3csc(N)n3)[C@H]2SC1`, the Potency result in assay [1], in [2], in assay [3], in [4], in assay [5] and in assay [6] was “inactive” each time. Further, the Potency result in assay [15], in assay [7], in assay [16], in [10], in [11] and in [12] was “inactive” in each case.

On to `CC1(C)CC(O)CC(C)(C)N1[O]`, for which the Potency result in assay [1], in assay [2], in assay [4], in assay [5], in [13] and in assay [15] was “inactive” throughout. The Potency entry in assay [7], in assay [16], in [8], in assay [10], in assay [11] and in assay [12] was “inactive” in each case.

Take `OC[C@@H](O)[C@@H](O)[C@H](O)[C@@H](O)CO`: the Potency result in assay [1], in [2], in assay [4], in assay [5], in assay [13] and in [14] was “inactive” throughout. The Potency entry in [15], in assay [7], in assay [16], in assay [10], in assay [17] and in assay [11] was “inactive” throughout. Further, in assay [12], the Potency entry is “inactive”.

Turning to `O=C(NNC(=O)c1ccc(CNS(=O)(=O)c2ccc(F)c(Cl)c2)cc1)c1ccccc1`, the Potency result in [1], in assay [2], in assay [3], in assay [4], in assay [14] and in assay [15] was “inactive” in each case. The Potency entry in [7], in assay [9], in [17], in [11] and in assay [12] was “inactive” each time.
